Among the data in ChEMBL document CHEMBL1961873, “Compounds: GSK PKIS; Assays: Nanosyn kinase panel” (2012) are inhibition values, retold here.

For the assay, the target named is Dual specificity protein kinase CLK3 (Homo sapiens) (UniProt P49761). Conditions: at 1 µM.
Sequence of Dual specificity protein kinase CLK3 (Homo sapiens) (P49761 whole entry, looked up): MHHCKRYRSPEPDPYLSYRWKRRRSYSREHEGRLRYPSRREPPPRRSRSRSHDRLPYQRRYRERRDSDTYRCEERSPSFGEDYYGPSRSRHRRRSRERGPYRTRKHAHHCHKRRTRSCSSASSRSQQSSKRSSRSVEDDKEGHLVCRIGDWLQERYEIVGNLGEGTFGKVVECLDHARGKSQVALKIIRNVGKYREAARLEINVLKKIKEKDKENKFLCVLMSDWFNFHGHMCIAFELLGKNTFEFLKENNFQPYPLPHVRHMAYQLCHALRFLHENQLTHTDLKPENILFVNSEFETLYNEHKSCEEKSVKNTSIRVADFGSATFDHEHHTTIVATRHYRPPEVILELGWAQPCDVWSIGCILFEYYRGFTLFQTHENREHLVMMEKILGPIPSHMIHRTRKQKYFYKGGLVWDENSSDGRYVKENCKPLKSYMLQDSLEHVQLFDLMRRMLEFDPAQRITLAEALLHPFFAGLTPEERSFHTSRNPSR
For orientation: inhibition means the change of the read-out against control, counted positive when it falls. In the case of `COc1cc2ncn(-c3cc(OCc4ccccc4C(F)(F)F)c(C(N)=O)s3)c2cc1OC`, the inhibition was -2.17%.
The result for `CCn1c(-c2nonc2N)nc2c(N3CCCC3)nccc21` reads 1.31%; that for `COc1ccc(-c2coc3ncnc(N)c23)cc1`, 1.54%.
In the case of `Nc1nc(-c2ccc3c(c2)C(=Cc2cc(Br)c(O)c(Br)c2)C(=O)N3)cs1`, the inhibition was found to be 2.88%.
To `CS(=O)(=O)CCN(CC#N)Cc1ccc(-c2ccc3ncnc(Nc4ccc(OCc5cccc(F)c5)c(Cl)c4)c3c2)o1` belongs -4.13%.
The result for `COc1ccc(-c2nn3ncccc3c2-c2ccnc(Nc3ccc(Cl)c(C(F)(F)F)c3)n2)cc1` reads 0.49%; that for `Cc1ccc(NC(=O)c2ccnc(N3CCCC3)c2)cc1-c1ccc(C(=O)NCC2CC2)cc1`, -1.68%; that for `CC(C)=Cc1cccc2c1/C(=N/Nc1ccc(S(N)(=O)=O)cc1)C(=O)N2`, 1.83%.
`COc1cc2ncn(-c3cc(O[C@@H](C)c4ccccc4Cl)c(C(N)=O)s3)c2cc1OC`: the inhibition was 2.08%.
To `CCCN1CCC(Oc2cc(Nc3nc(Nc4cccc(F)c4C(N)=O)c4cc[nH]c4n3)c(OC)cc2Cl)CC1` belongs 1.7%; to `Cc1nnc(-c2ccc(C)c(-c3ccc(C(=O)Nc4cccc(C#N)c4)cc3)c2)o1`, 1.62%; to `NS(=O)(=O)c1ccc(N/N=C2\C(=O)Nc3ccc(C(=O)NCCc4c[nH]cn4)cc32)cc1`, 24.2%.
Turning to `CC1=C(C(=O)Nc2ccc3[nH]ncc3c2)C(c2ccc3ccccc3c2)CC(=O)N1` (stereo not given), the inhibition worked out at 4.72%.
In the case of `NCc1ccc(-c2nc(-c3ccc(Cl)c(O)c3)c(-c3ccncc3)[nH]2)cc1`, the inhibition came to 3.14%.
For `COc1cc(C=NNc2ncnc3c2cnn3-c2ccccc2)ccc1O`, the inhibition is 9.46%.
